Bioassay records from PubChem BioAssay.
CR mimetic SO – lowers age-related superoxide in aged yeast cells | superoxide response (% of plate mean), % at 10 µM | AID 2690 | 0.18% of 330,000 active | S. cerevisiae aged cells, superoxide DHE fluorescence; active compounds read low;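 active means superoxide response under a set limit, about three screen SD below normal, cut at about 65% in these data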;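 further: yeast aged for seven days with compound at 30 °C before DHE staining; 100% = average MFI of all compound-treated wells on the plate with controls excluded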
UBC13 inh – human UBC13 polyubiquitination inhibition. 0.47% of 330,000 active. inhibition, % at 20 µM. UBC13 polyubiquitin chain formation, TR-FRET. P61088; in the data active means inhibition above about 45%, passing the limit was not always enough
NR3A LBD binder – modulates the human NR3A ligand-binding domain. 2.5% of 340,000 active. AID 1259313. NR3A LBD differential scanning fluorimetry, Tm shift; 0% = protein alone, 100% = glycine-bound protein. Tm shift relative to glycine control, % at 25 µM;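 active means melting temperature shift of at least 10% of the positive control shift, at one fixed dose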
dFosB act – activators of mouse delta FosB homodimer; purified delta FosB, TAMRA-CDK5 oligo fluorescence polarization; percent of positive-control signal above neutral wells; activation, % at 25 µM; 0.99% of 340,000 active; AID 493131;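 active means mean activation above about 17%, with every replicate also reaching it, limit read from the data, passing the limit was not always enough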
Target sequence (P13346 whole entry, looked up): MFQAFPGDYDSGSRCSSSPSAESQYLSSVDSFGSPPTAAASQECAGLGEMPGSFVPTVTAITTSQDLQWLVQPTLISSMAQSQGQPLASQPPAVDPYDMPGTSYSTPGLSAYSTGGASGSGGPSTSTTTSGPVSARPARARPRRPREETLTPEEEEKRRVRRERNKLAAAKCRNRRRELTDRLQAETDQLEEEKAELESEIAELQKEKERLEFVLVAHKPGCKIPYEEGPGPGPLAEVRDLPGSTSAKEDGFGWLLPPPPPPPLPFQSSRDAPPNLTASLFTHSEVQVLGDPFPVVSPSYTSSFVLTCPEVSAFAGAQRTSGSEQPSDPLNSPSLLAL
NALP1 yeast inh – blocks the NALP1 inflammasome reconstituted in yeast; S. cerevisiae NALP1/ASC/caspase-1 growth, X-gal OD620, 72 h; inhibition, % at 10 µM; 0.61% of 280,000 active; in the data active means inhibition mostly above about 24%, no sharp cut-off; inactive means mostly below about 32%
Numbers without * were called inactive. This is a sample that favours compounds with a hit; in the whole collection about 4.3% have one here.

CNC(=S)SCCOc1ccccc1C was read as CR mimetic SO 87, UBC13 inh 11, NR3A LBD binder 15*, dFosB act 1 and NALP1 yeast inh 32.
Cc1ccc(Cl)cc1NC(=O)Cn1cc(C(F)(F)F)cc(Cl)c1=O was read as CR mimetic SO 94, UBC13 inh -9, NR3A LBD binder -2, dFosB act -10 and NALP1 yeast inh -28.
Screening COc1cccc(-c2cc(=O)c3cc(NC(=O)c4ccccc4)ccc3[nH]2)c1 returned CR mimetic SO 104, UBC13 inh 0, NR3A LBD binder 26*, dFosB act -5 and NALP1 yeast inh 12.
For O=C(O)Cc1ccc(NC(=O)c2ccc3c(c2)C(=O)N(CC2CCCO2)C3=O)cc1 (stereo not given) the results were CR mimetic SO 98, UBC13 inh -5, NR3A LBD binder 11*, dFosB act -2 and NALP1 yeast inh 5.
For CCC(C)N(CC(=O)Nc1cccc(C)c1C)C(=O)CCl (stereo not given) the results were CR mimetic SO 90, UBC13 inh 7, NR3A LBD binder 0, dFosB act -8 and NALP1 yeast inh -5.
`Cc1ccc2sc(N(CCCN(C)C)C(=O)c3ccc(S(=O)(=O)N4CCc5ccccc5C4)cc3)nc2c1C` gave CR mimetic SO 110, UBC13 inh 24, NR3A LBD binder 14* and dFosB act 38*.
Screening Cc1ccc(NC(=O)c2c(C)noc2-c2snnc2C)cc1 returned CR mimetic SO 102, UBC13 inh 5, NR3A LBD binder 12* and dFosB act 0.
Screening CN(C(=O)c1ccc(NC(=O)Cc2ccc(NC(=O)C3CCCN(S(=O)(=O)c4cccc([N+](=O)[O-])c4)C3)cc2)cc1)C1CCCC1 (stereo not given) returned NR3A LBD binder 6 and dFosB act 9.
`CCOC(=O)c1cccc(NC(=O)c2c(NCc3ccccc3)[nH]c(=O)[nH]c2=O)c1` gave CR mimetic SO 109, UBC13 inh -19, NR3A LBD binder 6 and dFosB act -5.
Screening CCCCn1c(N)c(N(CCOC)C(=O)COC(=O)COc2ccc(CC)cc2)c(=O)[nH]c1=O returned CR mimetic SO 85, UBC13 inh 4, NR3A LBD binder 0 and dFosB act 4.
Screening CC(C)c1nn2c(N)c(/C=C3\C=Nc4ccccc43)c(=O)nc2s1 returned CR mimetic SO 113, UBC13 inh 2 and NR3A LBD binder 1.
`O=C(Nc1cc(S(=O)(=O)N2CCCCC2)ccc1O)c1ccccc1NS(=O)(=O)c1ccc(F)c(F)c1` gave CR mimetic SO 88, UBC13 inh -17, NR3A LBD binder 28*, dFosB act 0 and NALP1 yeast inh 42.
CSc1nc2nc(C(F)(F)F)cc(-c3ccccc3)n2n1 was read as CR mimetic SO 99, UBC13 inh 19, NR3A LBD binder 4, dFosB act -3 and NALP1 yeast inh -10.
For COc1ccc(C2Nc3ccccc3C(=O)N2c2ccccc2)cc1CSc1ccccn1 (stereo not given) the results were CR mimetic SO 109, UBC13 inh 16, NR3A LBD binder 18*, dFosB act 3 and NALP1 yeast inh 10.
COc1ccc(NC(=O)c2ccc3ccccc3n2)cc1S(=O)(=O)Nc1ccccc1Cl was read as CR mimetic SO 114, UBC13 inh -16, NR3A LBD binder 16* and dFosB act -9.
Cc1cc(C)nc(SCCn2c(N3CCOCC3)nc3c2c(=O)[nH]c(=O)n3C)n1 was read as CR mimetic SO 94, UBC13 inh 8, NR3A LBD binder 1, dFosB act -1 and NALP1 yeast inh -2.
Screening COc1ccc(S(=O)(=O)N(C)CC(=O)NCCC2=CCCCC2)cc1OC returned CR mimetic SO 103, UBC13 inh 13, NR3A LBD binder 13*, dFosB act -5 and NALP1 yeast inh -5.
For Cc1ccc(NC(=O)COc2ccc(/C=N/NC(=O)CSCc3ccccc3)cc2)cc1 the results were CR mimetic SO 87, UBC13 inh 10, NR3A LBD binder 18*, dFosB act -5 and NALP1 yeast inh 33.
Screening Cc1ccc(S(=O)(=O)Nc2ccc(NC(=O)c3cccs3)cc2)cc1 returned CR mimetic SO 101, UBC13 inh 2, NR3A LBD binder 18*, dFosB act 5 and NALP1 yeast inh 28.
